Compounds with a hit are over-represented: about 2.6% of the library has one in this group of screens.
LGR2 antag = Drosophila LGR2 receptor signaling inhibition. HEK293 LGR2, CRE-luciferase, bursicon-stimulated, 4 h. inhibition, % at 9.99 µM. actives 0.35% (n = 380,000);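 active means drop in luminescence signal, shown as inhibition above about 50% in the replicate tests, limit read from the data, passing the limit was not always enough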;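 further: agonist challenge used bursicon conditioned medium at about half maximal strength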
EBV LMP1 NFkB = inhibitors of Epstein-Barr LMP1-induced NF-kappaB reporter; inhibition, % at 12.5 µM; LMP1-induced NF-kappaB luciferase reporter cells, luminescence; actives 0.69% (n = 350,000); in the data active means inhibition above about 41%;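 further: 0% = neutral control wells and 100% = reference inhibitor control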
TROY signal inh = inhibitors of TROY-dependent NF-kB signaling; Q293 LMP1-TROYcd NF-kB luciferase reporter, 4 h; inhibition, % at 10 µM; actives 0.98% (n = 360,000);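 active means compounds whose plate-normalised and pattern-corrected inhibition of the luciferase reporter signal at the single screening dose is 50% or more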
EWS-Fli block = inhibitors of EWS/Fli oncoprotein transcriptional activity. A673 NR0B1-luciferase reporter, viability-normalised. inhibition, % at 12.6 µM. actives 0.67% (n = 350,000);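 active means mean inhibition of at least 50% after viability correction, with every replicate also passing that limit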;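 further: firefly luciferase signal divided by Alamar Blue viability fluorescence both relative to DMSO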
TWEAK Fn14 block = TWEAK-Fn14 signaling inhibition; actives 2% (n = 360,000); TWEAK-stimulated Fn14 reporter cells, luciferase luminescence, 8 h; inhibition, % at 10 µM; in the data active means inhibition above about 50%
DNA binder FP = DNA binding small molecules; salmon sperm DNA acridine orange fluorescence polarization; AID 720586; actives 2% (n = 640); AC35, µM (titrated, usually from 68 µM), inactives show at the highest dose activity change, negative = DNA binding; shares compounds with EWS-Fli block;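 active means fitted curve reaches a 35% signal fall AC35 below twice the sample's top valid tested dose, actives reach about 48 µM in these data; inactive means the rest, including activity in the rising direction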;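 further: lower polarization ratio signals compound binding to DNA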
* = called active by the depositor; nt = not tested or not shown.

SMILES	LGR2 antag	EBV LMP1 NFkB	TROY signal inh	EWS-Fli block	TWEAK Fn14 block	DNA binder FP
C[C@@H]1CCCCO[C@@H](CN(C)C(=O)CCC(F)(F)F)[C@@H](C)CN([C@@H](C)CO)C(=O)c2cc(NC(=O)NC3CCCCC3)ccc2O1	19	nt	nt	-2	nt	nt
C[C@@H]1CN([C@H](C)CO)C(=O)c2cc(NC(=O)CCCCCC(=O)Nc3ccccc3N)ccc2O[C@H]1CN(C)S(=O)(=O)c1ccc(Cl)cc1	6	nt	nt	52*	nt	-9%
C[C@@H]1CN([C@@H](C)CO)C(=O)c2cc(N(C)C)ccc2O[C@H]1CN(C)Cc1ccc(C(=O)Nc2ccccc2N)cc1	9	nt	nt	63*	nt	-7%
CNC[C@H]1Oc2cc(C#Cc3ccc(F)cc3)ccc2S(=O)(=O)N([C@@H](C)CO)C[C@H]1C	16	nt	nt	8	nt	nt
O=C(C[C@@H]1CC[C@@H]2NC[C@@H](O)COC[C@H]2O1)NCc1ccc(Oc2ccccc2)cc1	-3	nt	nt	-6	nt	nt
C[C@@H]1CN([C@@H](C)CO)C(=O)Cc2cc(NC(=O)C3CCCCC3)ccc2O[C@H]1CN(C)Cc1ccc(C(=O)Nc2ccccc2N)cc1	-6	nt	nt	52*	nt	-7%
COc1cc2c(cc1OC)C(C)N(C(=O)c1cc(Cl)nc(Cl)c1)CC2 (stereo not drawn)	-24	-12	17	56*	13	1%
O=C(NCc1ccccc1)[C@H]1[C@H](CO)[C@H]2Cn3c(cccc3=O)[C@@H]1N2C(=O)c1cnccn1	-12	nt	nt	2	nt	nt
COc1ccc(S(=O)(=O)Nc2ccc3c(c2)C(=O)N([C@@H](C)CO)C[C@H](C)[C@H](CN(C)S(=O)(=O)c2cccs2)OCCCC[C@H](C)O3)cc1	25	nt	nt	16	nt	nt
c1cncc(-c2ccc([C@@H]3[C@H]4CNC[C@@H]3N4CC3CCOCC3)cc2)c1	-24	nt	nt	51*	nt	3%
S=c1[nH]nc(-c2cccnc2)n1/N=C/c1ccccc1	-19	3	12	5	7	nt
CN(C)C(=O)c1ccc(-c2ccccc2[C@@H]2[C@@H](CO)N(C(=O)C3CC3)[C@H]2C#N)cc1	-6	nt	nt	61*	nt	-4%
Cc1cc(NCCCN2CCOCC2)n2ncc(-c3ccc(Cl)cc3)c2n1	nt	-29	19	nt	30	nt
CC(=O)Nc1ccc(OCC(=O)N(CC(C)C)C2CCS(=O)(=O)C2)cc1 (stereo not drawn)	nt	0	-3	68*	14	0%
O=C1CC(c2ccccc2)CC(O)=C1C=NCc1ccncc1 (stereo not drawn)	-2	8	-3	0	11	nt
CCCCc1ccc(-c2nc(-c3ccncc3)no2)cc1	nt	-19	-30	nt	33	nt
C[C@@H]1CCCCO[C@H](CN(C)Cc2ccc(C(=O)Nc3ccccc3N)cc2)[C@@H](C)CN([C@@H](C)CO)C(=O)c2cc(NS(=O)(=O)c3ccc(Cl)cc3)ccc2O1	6	nt	nt	59*	nt	-8%
Nc1ccc2oc(-c3cc(Br)ccc3Cl)nc2c1	nt	15	0	54*	46	-7%
C[C@@H]1CCCCO[C@H](CN(C)Cc2ccc(C(F)(F)F)cc2)[C@H](C)CN([C@H](C)CO)C(=O)c2cc(NC(=O)CCCN(C)C)ccc2O1	6	nt	nt	67*	nt	0%
Cn1cccc1C(=O)NC(=O)COC(=O)c1ccc(S(C)(=O)=O)cc1	-3	-1	2	1	4	nt
O=C(COc1ccccc1)NNC(=S)NC(=O)c1ccccc1	-46	-4	-6	12	1	nt
CC1CCc2nc(N)c(C#N)c(-c3cccnc3)c2C1 (stereo not drawn)	27	59*	54*	3	83*	nt
Cc1ccc(S(=O)(=O)N(C)C[C@H]2Oc3c(cccc3N(C)C)C(=O)N([C@@H](C)CO)C[C@@H]2C)cc1	59*	nt	nt	53*	nt	-11%
C[C@@H]1CN([C@@H](C)CO)C(=O)c2cccc(NC(=O)Nc3cccc4ccccc34)c2O[C@@H]1CN(C)Cc1ccc(C(=O)Nc2ccccc2N)cc1	2	nt	nt	54*	nt	2%
C[C@@H]1CN([C@@H](C)CO)C(=O)c2cc(NC(=O)Nc3ccc4c(c3)OCO4)ccc2O[C@@H](C)CCCCO[C@H]1CN(C)C(=O)CCCN(C)C	16	nt	nt	-7	nt	nt
SMILES	LGR2 antag	EBV LMP1 NFkB	TROY signal inh	EWS-Fli block	TWEAK Fn14 block	DNA binder FP
COc1ccc(S(=O)(=O)Nc2ccc3c(c2)C(=O)N([C@H](C)CO)C[C@@H](C)[C@@H](CN(C)CC2CCCCC2)OCCCC[C@H](C)O3)cc1	3	nt	nt	56*	nt	-12%
C[C@@H]1CN([C@@H](C)CO)C(=O)c2cc(NS(C)(=O)=O)ccc2O[C@@H](C)CCCCO[C@H]1CN(C)S(=O)(=O)c1cn(C)cn1	5	nt	nt	-6	nt	nt
O=C(C[C@@H]1CC[C@@H]2[C@H](COC[C@@H](O)CN2S(=O)(=O)c2ccccc2)O1)Nc1ccccc1	-22	nt	nt	2	nt	nt
Oc1c(Cl)cc(Cl)c2cccnc12	5	5	63*	54*	45	-4%
CCc1c(C(=O)NN2C(=O)C3CCCCC3C2=O)csc1C (stereo not drawn)	22	1	-31	65*	-11	-2%
CC(=O)c1cccc([N+](=O)[O-])c1	6	1	-3	-1	-4	nt
C[C@@H]1CN([C@H](C)CO)C(=O)c2cccc(N(C)C)c2O[C@@H]1CN(C)Cc1ccc(C(=O)Nc2ccccc2N)cc1	nt	nt	nt	56*	nt	-3%
O=C(Nc1ccc2c(c1)OCO2)N[C@H]1CC[C@H](CCNC(=O)C2CCCCC2)O[C@H]1CO	-19	nt	nt	0	nt	nt
C[C@@H]1CCCCO[C@@H](CN(C)C(=O)Nc2ccc(F)cc2)[C@@H](C)CN([C@@H](C)CO)C(=O)c2cc(NC(=O)Nc3ccc(F)cc3)ccc2O1	19	nt	nt	0	nt	nt
C/C=C/c1ccc([C@@H]2[C@@H](CO)N(C(=O)NCCC)[C@@H]2CNC(=O)C2CC2)cc1	0	nt	nt	-6	nt	nt
Cc1ccc(S(=O)(=O)N2CCCCC2)cc1NC(=O)Cn1ccc(C(F)(F)F)n1	6	2	9	9	16	nt
N#C[C@H]1N[C@H](CO)[C@H]1c1ccc(C#Cc2ccc(F)cc2)cc1	-43	nt	nt	53*	nt	6%
O=C(O)c1[nH]c2ccccc2c1C(c1cc(Br)ccc1O)c1c(C(=O)O)[nH]c2ccccc12	5	0	14	25	17	nt
COCC(=O)Nc1ccc2c(c1)[C@@H]1C[C@@H](CC(=O)NCc3ccc(-c4ccccc4)cc3)O[C@@H](CO)[C@@H]1O2	1	nt	nt	60*	nt	6%
C[C@@H]1CN([C@@H](C)CO)C(=O)c2cccc(NC(=O)Nc3ccccc3)c2O[C@@H]1CN(C)Cc1ccc(-c2ccccc2)cc1	nt	nt	nt	78*	nt	0%

Source: PubChem BioAssay (several laboratories)
